# High-throughput results from PubChem BioAssay.
# Cruzain Triton = qHTS Assay for Promiscuous and Specific Inhibitors of Cruzain (with detergent); Cruzipain (Trypanosoma cruzi), P25779; purified cruzain, Z-FR-AMC fluorescence, 0.01% Triton; Potency, µM, for the others: max response, negative = inhibition, actives largely listed as inhibitors; 200,000 tested, 0.43% active; AID 1478, 2009;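 note: plate controls were neutral wells for no effect and buffer without enzyme for full effect; nearly all actives have a fitted effect of over 40% in size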
# Target sequence (P25779 123-467 limits assumed): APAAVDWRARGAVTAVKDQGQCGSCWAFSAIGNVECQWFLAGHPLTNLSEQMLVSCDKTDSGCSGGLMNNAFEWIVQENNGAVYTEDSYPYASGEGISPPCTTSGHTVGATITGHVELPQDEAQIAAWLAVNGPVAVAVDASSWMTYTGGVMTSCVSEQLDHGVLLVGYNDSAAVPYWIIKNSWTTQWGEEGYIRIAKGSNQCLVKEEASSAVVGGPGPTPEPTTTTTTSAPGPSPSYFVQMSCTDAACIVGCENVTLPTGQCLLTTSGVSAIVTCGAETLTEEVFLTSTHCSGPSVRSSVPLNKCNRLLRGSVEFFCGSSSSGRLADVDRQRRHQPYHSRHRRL
#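 Sodium acetate buffer (100 mM, pH 5.5) containing 5 mM DTT and 0.01% Triton X-100 hosted 1.5 nM cruzain and test compound for 15 min at room temperature. Cleavage of 2 uM Z-FR-AMC was then tracked by fluorescence.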
# Cruzain noTriton = qHTS Assay for Promiscuous and Specific Inhibitors of Cruzain (without detergent); Cruzipain (Trypanosoma cruzi), P25779; purified cruzain, Z-FR-AMC fluorescence, no detergent; Potency, µM, without a hit: max response, negative = inhibition, usual class: inhibitors; 200,000 tested, 2.3% active; AID 1476, 2009;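 note: plate controls were enzyme without inhibitor for no effect and buffer without enzyme for full effect; nearly all actives have a fitted effect of over 40% in size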
#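 Purified cruzain at 1.5 nM, pre-incubated 15 min with compound at room temperature in 100 mM sodium acetate pH 5.5, 5 mM DTT, 0.00005% Triton X-100. Reaction started with 2 uM Z-FR-AMC; AMC fluorescence increase over 60 s gives rate.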
# * marks the source's active call; other numbers are inactive results; ? = inconclusive; ! = a repeat was not active. An excerpt weighted towards active compounds, which were near 2.5% of everything screened. Calls come from the whole dose curve; as a rule, active = well fitted curve in the direction sought with a large enough effect; inconclusive = small, poorly fitted or top-dose-only effect, or another doubt; inactive = no such curve, though single readings can be large; an effect the other way counts as inactive or inconclusive. Potency is the fitted concentration of half-maximal effect.
SMILES,Cruzain Triton,Cruzain noTriton
CCOC(=O)c1c(NC(=O)c2nc(SCC)ncc2Cl)sc2c1CCCC2,-1%,11%
CC(C)c1ccc(-c2c(C#N)c(N)nc(SCC(=O)N3CCCCCC3)c2C#N)cc1,-3%,-9%
Cc1ccc(C)c(C(=O)c2c(N)c(-c3nc(-c4ccc5c(c4)OCO5)cs3)c3ccccn23)c1,-2%,5µM*
COC(=O)c1c(NC(=O)c2ccc(Br)s2)sc2c1CCC2,-6%,10µM*
N#CCc1ccccc1,5%,-5%
O=C(O)CC(NS(=O)(=O)c1ccc(Br)s1)c1ccccc1 (configuration not stated),-2%,3%
CCn1c(CCCNC(=O)c2cccs2)nc2ccccc21,3%,5%
CCOc1ccc(-n2c(=O)cc(N3CCN(c4ccccc4)CC3)[nH]c2=O)cc1,2%,2µM*
NC(=O)c1cc(-c2ccccc2)nc(Oc2ccccc2)n1,-3%,-14%
CCc1cc(=O)oc2cc(C)c(CN3CCCC3)c(O)c12,-11%,7%
NC(=O)c1c(NC(=O)c2ccc(S(=O)(=O)N(CCCl)CCCl)cc2)sc2c1CCCCC2,1%,4µM*
COc1ccccc1Nc1nc(-c2ccc(F)cc2)c2c(n1)-c1ccccc1OC2,-5%,10µM*
Cc1c(NC(=O)C(F)(F)F)ccc2nc3c(=O)n(C)c(=O)n(C)c3nc12,-5%,12%
O=C(N/N=C/c1cn(-c2ccccc2)nc1-c1ccccc1)c1ccco1,-10%,4%
Cc1noc(/C=C/c2ccccc2F)c1S(=O)(=O)N1CCC(C(=O)Nc2ccc(C#N)cc2)CC1,-5%,-7%
COCCCNC(=O)Cn1cnc2sc(C)c(S(=O)(=O)N3CCC(C)CC3)c2c1=O,1%,-7%
CCN(CC)S(=O)(=O)c1cccc(C(=O)OCC(=O)Nc2ccc3c(c2)c2ccccc2n3CC)c1,-4%,7.9µM*
O=C(CSc1ccccc1)Nc1nc2ccccc2[nH]1,-7%,-3%
Cc1ccc(C)n1-c1nnc(N2CCCC(C(=O)NCc3ccc(Cl)cc3)C2)s1 (configuration not stated),-2%,8%
NC1=Nc2ccccc2Oc2ccccc21,?,25µM*
CCOc1ccc(NC(=O)CSc2nc(C)cc(C)n2)cc1,2%,1%
CCCNc1oc(-c2cccc3ccccc23)nc1C#N,?,3.2µM*
COc1ccc2c(c1)C(=O)[C@H](OC(=O)NS(=O)(=O)c1ccc(F)cc1)[C@@H](c1ccc(OC)c(Br)c1)O2,2%,-2%
CN(Cc1ccccc1)S(=O)(=O)c1ccc2[nH]c3c(c2c1)CCCCC3,-12%,?
Cc1cc(-n2c(SCC(=O)NCc3ccccc3)nc3ccsc3c2=O)ccc1Cl,-1%,0%
SMILES,Cruzain Triton,Cruzain noTriton
Cc1ccc2oc(-c3cc(NC(=O)/C=C/c4ccco4)ccc3Cl)nc2c1,-9%,?
Cc1cccc(N2CCN(S(=O)(=O)c3cc(C(=O)Nc4ccc(Oc5ccccc5)cc4)ccc3F)CC2C)c1 (configuration not stated),0%,-26%
COc1cc2c(cc1O)C[C@H]1c3c(cc(OC)c(O)c3-2)CCN1C,-4%,0%
Cc1ccc(N2C(=O)CSC23C(=O)N(CC(=O)NCc2ccccc2)c2ccccc23)cc1C (configuration not stated),-5%,-12%
COc1ccc(-n2nc3c(N4CCCC(C(=O)NCc5ccc(C)cc5)C4)nnc(C)c3c2C)cc1 (configuration not stated),-4%,-6%
CNC(=S)N/N=C/c1ccc(OCC(=O)Nc2c(C)cc(C)cc2C)c(OC)c1,-6%,4%
O=c1oc2cc(OCc3c(F)cccc3Cl)ccc2cc1-c1ccccn1,0%,23%
c1cc(CSSCc2ccncc2)ccn1,2.8µM*,?
COCCN(CCOC)S(=O)(=O)c1ccc(C(=O)Nc2sc3c(c2C(N)=O)CCCC3)cc1,-4%,9%
COc1ccc(C)cc1NC(=O)C(OC(=O)CNC(=O)c1cccc(F)c1)c1ccccc1 (configuration not stated),?,13µM*
Cc1ccc(C)c(CSc2c(C(C)C)cnc3c2c(=O)n(C)c(=O)n3C)c1,4%,-11%
CCCNC(=O)c1ccc(-c2nc(CS(=O)(=O)c3ccc(C)cc3)c(C)o2)cc1,-1%,0%
CCn1cc2c(n1)-c1c(oc(C(=O)Nc3cccc(C(F)(F)F)c3)c1C)CC2,-12%,-3%
O=c1c(/C=N/Nc2ccccc2)c(Sc2nnnn2-c2ccccc2)nc2ccccn12,-6%,16µM*
O=C(CSc1ccc(Cl)cc1)Nc1ccc(-c2nc3ccccc3[nH]2)cc1,?,20µM*
COc1ccc(OC(=O)c2cn(-c3cccc(OC)c3)c(=O)c3ccccc23)cc1,-2%,2%
CCOC(=O)c1ccc(NC(=O)c2cc3sccc3n2Cc2ccc(Cl)cc2)cc1,2%,10µM*
COc1ccc(/C=N/NC(=O)COc2ccccc2-c2ccccc2)cc1,-6%,7%
CCC(=O)Nc1cc(C(=O)OCc2ccc(C(=O)Oc3ccccc3)cc2)ccc1C,-2%,13µM*
CCCN1C(=O)c2[nH]nc(-c3ccccc3O)c2C1c1ccc(OCc2ccccc2)c(OC)c1 (configuration not stated),-8%,?
CCOc1ccc2nc(NC(=O)c3cccc(-c4cc5ccccc5oc4=O)c3)sc2c1,-2%,13µM*
Cc1ccc(S(=O)(=O)ON2C(=O)c3ccccc3C2=O)c(C)c1,13µM*,16µM*
CCOC(=O)C1=C(N)n2c(s/c(=C\c3ccco3)c2=O)=C(C(=O)OC(C)C)C1c1ccco1 (configuration not stated),-8%,10µM*
CCOc1ccc(NC(=O)c2nc3nc(C)cc(C(F)F)n3n2)cc1,-4%,4%
COc1ccc(N2CCN(C(=O)c3c(C)oc4ncnc(N5CCCCC5)c34)CC2)cc1,5%,-6%
SMILES,Cruzain Triton,Cruzain noTriton
O=C(NC1CCCC1)C(c1ccsc1)N(C(=O)Cc1cccs1)c1ccccc1 (configuration not stated),10%,10µM*
O=S(=O)(NCCc1csc(-c2ccc(F)cc2)n1)c1ccc(Cl)cc1,-10%,-4%
CCN(CC)CCCC(C)n1c(-c2ccccc2)nc2c(N3CCOCC3)nc(C)nc21 (configuration not stated),0%,-2%
O=c1cc(-c2ccccc2)n2c(SCc3c(F)cccc3Cl)nnc2[nH]1,-1%,3%
COc1cc2c(cc1NC(=O)COc1ccc3ccccc3c1)oc1ccccc12,-6%,10µM*
c1nc(NC2CC2)c2cc(-c3ccoc3)ccc2n1,3%,-9%
Cc1ccccc1-c1cc(-n2ccnc2)ncn1,4%,6%
COc1ccc(C(CC(=O)O)NC(=O)c2cc3ccccc3oc2=O)cc1OC (configuration not stated),-4%,-2%
Cn1nnnc1SCCCNCc1ccc(-c2ccc(F)c(Cl)c2)o1,-3%,-16%
CC(C)(C)NC(=O)CSc1nncn1-c1ccccc1,-2%,0%
O=C(Cn1c(=O)n(Cc2ccc(F)cc2)c(=O)c2sc3ccccc3c21)Nc1ccc(F)cc1F,-3%,2%
O=C(COC(=O)c1ccc(Cl)c(S(=O)(=O)N2CCN(c3ccc(F)cc3)CC2)c1)Nc1cccc(Cl)c1,-4%,13µM*
CN(C)c1ccc(CNC(=O)c2cc3ccccn3n2)cc1,1%,-17%
O=c1c2c(n3nnnc3n1Cc1ccccc1)-c1ccccc1CC21CCCC1,4%,25µM*
CCOc1ccc(CCNC(=O)c2ccc(CS(=O)(=O)c3ccccc3C)o2)cc1OCC,-3%,16%
